Common to all, as to test: phage ELISA signal ratio (GST-PRM binding over GST background); higher = stronger binding of peptide-phage to the PRM
For assay [1], the target named is T1, MYL6 4-151 EF-hand_6 (domain begin residue: 4, domain end residue: 151), P60660.
T1 chain: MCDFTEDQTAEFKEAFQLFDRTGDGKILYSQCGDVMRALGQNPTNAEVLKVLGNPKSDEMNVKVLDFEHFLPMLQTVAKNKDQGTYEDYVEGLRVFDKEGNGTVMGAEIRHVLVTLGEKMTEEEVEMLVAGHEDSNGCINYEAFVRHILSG
The gist of the method:
(§1)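 Human peptide recognition domains were expressed in 96-well plates as fusions to the C-terminus of glutathione S-transferase (GST) and selected against an M13 phage library displaying randomized hexadecapeptides, cysteine-free and glycine-flanked, on the gene-8 major coat protein. Five selection rounds were run, and approximately 48 individual clones from rounds 4 and 5 were tested by phage ELISA. Each value is the ELISA signal on the GST-domain fusion divided by the signal on GST alone. Positive clones were sequenced.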

Assay [2] has as its target T2, NR1H3 204-447 Hormone_recep (domain begin residue: 204, domain end residue: 447), Q13133.
T2 chain: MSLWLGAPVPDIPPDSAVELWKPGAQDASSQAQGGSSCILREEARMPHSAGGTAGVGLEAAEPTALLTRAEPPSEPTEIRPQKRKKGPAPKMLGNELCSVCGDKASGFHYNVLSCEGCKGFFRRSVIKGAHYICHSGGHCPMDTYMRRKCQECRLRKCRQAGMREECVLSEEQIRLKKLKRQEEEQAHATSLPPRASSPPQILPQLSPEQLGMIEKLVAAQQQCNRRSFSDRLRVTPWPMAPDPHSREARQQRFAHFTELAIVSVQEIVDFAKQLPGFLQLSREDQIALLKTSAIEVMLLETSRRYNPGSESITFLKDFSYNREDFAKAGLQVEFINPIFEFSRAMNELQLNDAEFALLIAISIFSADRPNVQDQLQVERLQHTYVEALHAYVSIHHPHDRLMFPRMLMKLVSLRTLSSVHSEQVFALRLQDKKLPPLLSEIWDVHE
The essentials: as §1

Assay [3] concerns the target MSH6 89-203 PWWP (domain begin residue: 89, domain end residue: 203), P52701. The gist of the method:
as §1

The target in assay [4] is NR5A2 297-541 Hormone_recep (domain begin residue: 297, domain end residue: 541), O00482. The gist of the method: as §1
Chain of NR5A2 297-541 Hormone_recep (domain begin residue: 297, domain end residue: 541), O00482 (O00482 whole entry): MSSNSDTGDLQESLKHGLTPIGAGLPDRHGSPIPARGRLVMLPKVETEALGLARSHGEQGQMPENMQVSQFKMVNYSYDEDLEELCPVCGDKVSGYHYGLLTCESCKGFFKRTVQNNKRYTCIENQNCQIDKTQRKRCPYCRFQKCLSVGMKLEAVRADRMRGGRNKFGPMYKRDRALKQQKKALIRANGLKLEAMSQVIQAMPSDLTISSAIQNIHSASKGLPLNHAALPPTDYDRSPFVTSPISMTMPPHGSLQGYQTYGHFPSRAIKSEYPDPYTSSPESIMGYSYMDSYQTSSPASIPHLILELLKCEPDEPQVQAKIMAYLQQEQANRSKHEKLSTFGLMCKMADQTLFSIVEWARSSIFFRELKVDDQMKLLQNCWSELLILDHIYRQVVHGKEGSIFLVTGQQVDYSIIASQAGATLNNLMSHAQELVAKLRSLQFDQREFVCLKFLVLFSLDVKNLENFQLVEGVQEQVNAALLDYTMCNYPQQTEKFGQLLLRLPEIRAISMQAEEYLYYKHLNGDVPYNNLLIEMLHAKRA
Assay [5] deals with T3, NR4A2 327-598 Hormone_recep (domain begin residue: 327, domain end residue: 598), P43354.
T3 chain: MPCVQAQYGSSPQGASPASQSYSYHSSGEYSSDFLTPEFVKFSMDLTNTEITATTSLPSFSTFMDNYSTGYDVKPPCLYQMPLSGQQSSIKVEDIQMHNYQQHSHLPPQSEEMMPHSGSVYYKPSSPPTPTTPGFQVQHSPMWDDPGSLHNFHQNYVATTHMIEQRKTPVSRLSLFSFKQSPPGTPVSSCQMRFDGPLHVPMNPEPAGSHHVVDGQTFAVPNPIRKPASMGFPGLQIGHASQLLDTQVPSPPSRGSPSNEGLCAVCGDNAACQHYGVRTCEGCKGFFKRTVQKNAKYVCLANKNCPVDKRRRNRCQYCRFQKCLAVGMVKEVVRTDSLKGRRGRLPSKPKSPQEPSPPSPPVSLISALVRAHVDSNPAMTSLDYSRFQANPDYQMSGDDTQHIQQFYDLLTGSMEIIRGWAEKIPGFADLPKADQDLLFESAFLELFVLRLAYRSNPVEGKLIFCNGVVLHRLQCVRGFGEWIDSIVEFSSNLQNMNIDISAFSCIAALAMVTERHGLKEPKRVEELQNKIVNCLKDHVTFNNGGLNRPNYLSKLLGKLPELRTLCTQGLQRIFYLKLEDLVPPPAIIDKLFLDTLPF
The gist of the method:
as §1

For assay [6], the target named is T4, NFKBIA 70-282 EF-hand_6 (domain begin residue: 70, domain end residue: 282), P25963.
T4 chain: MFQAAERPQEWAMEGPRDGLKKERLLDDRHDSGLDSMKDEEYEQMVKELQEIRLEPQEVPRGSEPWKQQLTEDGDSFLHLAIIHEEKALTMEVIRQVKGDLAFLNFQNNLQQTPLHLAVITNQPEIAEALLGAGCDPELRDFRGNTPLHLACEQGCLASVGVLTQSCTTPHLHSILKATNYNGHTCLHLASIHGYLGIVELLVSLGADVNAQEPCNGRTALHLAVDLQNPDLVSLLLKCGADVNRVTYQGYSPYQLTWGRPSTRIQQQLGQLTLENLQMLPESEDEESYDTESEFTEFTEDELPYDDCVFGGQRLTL
The essentials: as §1

Assay [7] deals with T5, NR2C1 355-603 Hormone_recep (domain begin residue: 355, domain end residue: 603), P13056.
T5 chain: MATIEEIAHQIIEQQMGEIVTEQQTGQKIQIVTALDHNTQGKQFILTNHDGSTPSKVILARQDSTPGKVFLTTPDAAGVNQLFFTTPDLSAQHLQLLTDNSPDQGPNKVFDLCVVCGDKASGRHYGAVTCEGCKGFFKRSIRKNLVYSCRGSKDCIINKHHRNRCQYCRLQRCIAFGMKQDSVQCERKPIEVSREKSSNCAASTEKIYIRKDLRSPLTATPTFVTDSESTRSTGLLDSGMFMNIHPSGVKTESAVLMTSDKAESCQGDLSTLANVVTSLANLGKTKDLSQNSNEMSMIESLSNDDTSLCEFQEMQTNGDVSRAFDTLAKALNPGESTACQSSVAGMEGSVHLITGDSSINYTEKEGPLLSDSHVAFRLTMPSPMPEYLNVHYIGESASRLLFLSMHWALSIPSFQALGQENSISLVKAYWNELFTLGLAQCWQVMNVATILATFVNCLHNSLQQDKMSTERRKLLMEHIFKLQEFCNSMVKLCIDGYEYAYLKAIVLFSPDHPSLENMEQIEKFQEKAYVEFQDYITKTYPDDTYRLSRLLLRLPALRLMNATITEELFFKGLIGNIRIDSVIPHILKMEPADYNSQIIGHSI
The essentials:
as §1

Assay [8] has as its target T6, NR1H4 256-474 Hormone_recep (domain begin residue: 256, domain end residue: 474), Q96RI1.
T6 chain: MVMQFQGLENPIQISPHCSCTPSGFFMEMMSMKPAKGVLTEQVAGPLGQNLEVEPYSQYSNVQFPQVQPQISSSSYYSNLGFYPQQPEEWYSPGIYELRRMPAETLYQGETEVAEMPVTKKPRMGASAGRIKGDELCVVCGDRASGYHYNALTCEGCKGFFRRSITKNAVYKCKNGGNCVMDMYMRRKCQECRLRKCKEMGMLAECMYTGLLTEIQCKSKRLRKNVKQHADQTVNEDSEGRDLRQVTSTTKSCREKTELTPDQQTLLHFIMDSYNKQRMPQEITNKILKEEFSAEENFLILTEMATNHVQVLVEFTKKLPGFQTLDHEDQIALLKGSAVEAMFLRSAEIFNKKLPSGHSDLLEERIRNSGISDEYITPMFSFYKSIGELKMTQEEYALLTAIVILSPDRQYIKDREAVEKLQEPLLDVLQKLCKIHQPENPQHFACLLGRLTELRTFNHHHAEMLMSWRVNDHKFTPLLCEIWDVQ
The gist of the method:
as §1

For assay [9], the target named is NR2E3 154-410 Hormone_recep (domain begin residue: 154, domain end residue: 410), Q9Y5X4. The essentials: as §1
Chain of NR2E3 154-410 Hormone_recep (domain begin residue: 154, domain end residue: 410), Q9Y5X4 (Q9Y5X4 whole entry): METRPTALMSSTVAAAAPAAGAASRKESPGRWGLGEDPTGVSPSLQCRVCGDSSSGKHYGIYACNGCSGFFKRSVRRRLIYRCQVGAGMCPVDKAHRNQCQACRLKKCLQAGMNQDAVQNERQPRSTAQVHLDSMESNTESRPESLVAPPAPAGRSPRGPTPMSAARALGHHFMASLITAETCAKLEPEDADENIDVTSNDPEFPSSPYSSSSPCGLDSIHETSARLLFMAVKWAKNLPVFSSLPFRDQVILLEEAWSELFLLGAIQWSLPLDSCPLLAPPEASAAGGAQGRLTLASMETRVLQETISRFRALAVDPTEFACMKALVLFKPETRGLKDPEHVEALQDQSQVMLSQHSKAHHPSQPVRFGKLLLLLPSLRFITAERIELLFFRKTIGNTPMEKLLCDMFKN

15 molecules from the supplement of paper PMC7724964 can be followed below.

Chain of MSH6 89-203 PWWP (domain begin residue: 89, domain end residue: 203), P52701 (P52701 whole entry): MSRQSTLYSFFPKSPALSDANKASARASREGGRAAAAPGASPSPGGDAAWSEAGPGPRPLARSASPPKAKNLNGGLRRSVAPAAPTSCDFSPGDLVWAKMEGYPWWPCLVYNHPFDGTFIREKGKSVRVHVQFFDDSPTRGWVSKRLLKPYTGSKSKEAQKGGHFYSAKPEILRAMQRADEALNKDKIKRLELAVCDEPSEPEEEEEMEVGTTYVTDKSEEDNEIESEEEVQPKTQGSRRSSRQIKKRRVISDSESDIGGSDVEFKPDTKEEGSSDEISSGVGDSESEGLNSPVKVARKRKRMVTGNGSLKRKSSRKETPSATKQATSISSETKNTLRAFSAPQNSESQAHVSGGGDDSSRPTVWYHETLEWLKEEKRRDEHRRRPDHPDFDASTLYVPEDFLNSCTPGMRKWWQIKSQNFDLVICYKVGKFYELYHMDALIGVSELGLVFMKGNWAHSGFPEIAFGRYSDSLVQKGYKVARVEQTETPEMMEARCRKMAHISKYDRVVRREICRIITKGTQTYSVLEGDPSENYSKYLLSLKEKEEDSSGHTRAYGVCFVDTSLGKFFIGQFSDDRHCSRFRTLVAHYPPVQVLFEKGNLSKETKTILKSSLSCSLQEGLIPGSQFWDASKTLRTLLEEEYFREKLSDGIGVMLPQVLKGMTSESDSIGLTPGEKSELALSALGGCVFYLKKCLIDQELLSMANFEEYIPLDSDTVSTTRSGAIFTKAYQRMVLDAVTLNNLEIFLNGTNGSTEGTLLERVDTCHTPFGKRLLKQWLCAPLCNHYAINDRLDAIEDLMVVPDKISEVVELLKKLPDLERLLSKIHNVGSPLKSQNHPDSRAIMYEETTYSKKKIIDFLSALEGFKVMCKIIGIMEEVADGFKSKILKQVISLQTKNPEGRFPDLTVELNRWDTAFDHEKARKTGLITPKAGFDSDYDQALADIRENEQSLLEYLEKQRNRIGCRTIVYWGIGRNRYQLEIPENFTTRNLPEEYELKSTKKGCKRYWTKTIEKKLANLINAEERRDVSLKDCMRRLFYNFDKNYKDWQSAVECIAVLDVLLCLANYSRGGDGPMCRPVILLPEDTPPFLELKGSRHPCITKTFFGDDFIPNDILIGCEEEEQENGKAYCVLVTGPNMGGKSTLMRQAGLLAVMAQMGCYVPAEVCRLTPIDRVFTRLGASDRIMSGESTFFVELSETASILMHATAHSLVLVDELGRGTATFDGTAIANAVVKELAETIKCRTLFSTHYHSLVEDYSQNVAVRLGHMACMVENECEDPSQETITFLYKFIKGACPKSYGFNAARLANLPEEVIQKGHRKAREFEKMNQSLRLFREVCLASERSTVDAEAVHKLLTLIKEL

Take YFYTQVNGIWYKWVLS: the “phage ELISA signal ratio” value in [1] amounted to 4.86.
As to SADSMYPELDWLVWAM, the “phage ELISA signal ratio” value in assay [2] is 10.
With PMWDSVWDHLLTEPPE, the “phage ELISA signal ratio” value in [3] is 5.84.
On to QQAQPRWWSMVLQHEW, for which, in [4], the “phage ELISA signal ratio” value came to 4.92.
As for VWPDIYPELQFLHMMY, the “phage ELISA signal ratio” value in [2] is 5.69.
Consider TMSLWPSSWDIITLNS, for which, in [5], the “phage ELISA signal ratio” value is 15.
For the molecule GEDPPPYSPLTSPDSG, in assay [6], the “phage ELISA signal ratio” value turned out to be 4.18.
On to TELPPLPYAWQDYAHW, for which the “phage ELISA signal ratio” value in [7] came to 24.8.
With LAFGEWLDKEIGLAYF, in assay [8], the “phage ELISA signal ratio” value was 14.3.
In the case of PYTGIWFGEYLHNFIP, the “phage ELISA signal ratio” value in assay [7] was 9.25.
In the case of DEWWMFYPQPMYDLWH, the “phage ELISA signal ratio” value in [9] is 6.08.
Take GWSPWYEGRGVDWMTW: the “phage ELISA signal ratio” value in [5] is 5.78.
In the case of NQWGPYWSFSFVPMDW, the “phage ELISA signal ratio” value in assay [7] came to 8.51.
For the molecule GDLEQHLMEWWTREVF, in [8], the “phage ELISA signal ratio” value stood at 12.3.
Consider AFKQLMFHVIGEEYSV, for which the “phage ELISA signal ratio” value in [5] turned out to be 30.5.
